PAX8 reporter – PAX8 transcriptional activity inhibition; RMG-I TPO-luciferase reporter, SteadyGlo, 24 h; inhibition, % at 12.6 µM; 1.2% of 360,000 active;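 active = mean replicate inhibition at least 60% with every replicate also reaching 60%; inconclusive = only one of the two criteria is met; inactive = mean below 60% and not all replicates reaching 60%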;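 also: luciferase light reporting Pax8 driven TPO promoter activity; plate controls were median of neutral control wells for no effect and mitoxantrone controls for full effect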
miR122 inh – inhibitors of miR-122 in Huh7 cells | Huh7 miR-122 Renilla luciferase sensor, 48 h; neutral wells = 0, positive control = 100 | 0.3% of 340,000 active | AID 602342 | activation (reporter increase), % at 12.5 µM;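 active = mean replicate activation score at least 90 and every replicate individually at or above 90; inconclusive = only one of the two criteria met; inactive = neither criterion met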;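 also: higher luciferase means less miR-122 activity so hits act as miR-122 inhibitors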
EWS-Fli block – inhibitors of EWS/Fli oncoprotein transcriptional activity | inhibition, % at 12.6 µM | A673 NR0B1-luciferase reporter, viability-normalised | AID 651661 | 0.67% of 350,000 active;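 active = mean inhibition of at least 50% after viability correction, with every replicate also passing that limit; inconclusive = mean reaches 50% but only one of two replicates passes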;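 also: firefly luciferase signal divided by Alamar Blue viability fluorescence both relative to DMSO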
GSIS activator – GLuc luminescence reporter in INS-1E cells, primary screen for activators of glucose-dependent secretion of insulin; INS-1E GLuc reporter insulin secretion, 2-3 h; activation, % at 16.6 µM; 0.61% of 370,000 active;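 active = lowest replicate activation of at least 40%, so every replicate reaches that level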;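 also: 0% = median of neutral control wells and 100% = median of IBMX positive control wells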
C2C12 statin – suppressors of simvastatin-induced myotoxicity in C2C12 myotubes; rescue of ATP level, % at 7.49 µM; ATP luminescence, 48 h; scaled: DMSO 0, geranylgeraniol control 100; 0.78% of 330,000 active; AID 602340;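 active = mean ATP rescue above about 67%, or every replicate alone reaching that limit, limit read from the data, passing the limit was not always enough; inconclusive = no clear call, values can overlap the other calls; inactive = mean under the limit and some replicate under it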;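 also: myotubes were challenged with 10 µM simvastatin during compound exposure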
HIV Env fusion – inhibitors of HIV Env-mediated cell fusion; HeLa-JRFL Env/CEM21 cell fusion, luciferase; inhibition, % at 12.3 µM; 1.1% of 360,000 active; AID 651610;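 active = mean replicate inhibition score of at least 50 and every replicate individually at or above 50; inconclusive = only one of the two criteria met; inactive = mean below 50 and not all replicates reaching 50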;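 also: 0% = plate neutral controls and 100% = maraviroc near 300 nM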
* marks the source's active call; other numbers are inactive results; u = inconclusive; x = no result given; [ ] = dose if it differs, or a comment. Most compounds without a hit are left out; they make up all but 3.1% or so of the library.

SMILES	PAX8 reporter	miR122 inh	EWS-Fli block	GSIS activator	C2C12 statin	HIV Env fusion
O=C(C[C@H]1CC[C@@H]2[C@H](COC[C@@H](O)CN2Cc2ccccc2)O1)NCCCN1CCOCC1	-8.7	2.0[16.7 µM]	0.1	13.3	4.2	x
O=C(NNC(=O)c1ccncc1)Nc1ccc(N=Nc2ccccc2)cc1	-119.1	1.6	-85.6	x	100.1*	-25.6
CCC/C=C/c1ccc(CN2C(C)C(=O)N(Cc3cn(CCC4OCCCO4)nn3)CCS2(=O)=O)cc1 (configuration not stated)	81.0*	-0.5	5.0	-28.7	-11.0	13.9
Cc1cccc(C)c1C(O)c1ncc(-c2ccccc2F)[nH]1 (configuration not stated)	-12.9	10.6	-7.0	-11.8	-0.9	-17.0
CCCc1cc(=O)oc2cc(C)cc(OCC(=O)Nc3ccccn3)c12	11.2	-1.4	7.7	17.3	1.9	-0.3
O=C(c1cccc(C(F)(F)F)c1)N1CCc2c([nH]c3ccccc23)C1C(F)(F)F (configuration not stated)	16.3	x	18.3	-18.6	x	85.6*
CCC(=O)Nc1sc(Cc2ccc3c(c2)OCO3)c(C)c1C(N)=O	-18.1	x	3.3	66.9*	x	3.8
Cc1ccc(-c2csc(NC(=O)c3cccc(S(=O)(=O)N4CCN(C)CC4)c3)n2)cc1	17.9	1.5	x	x	7.1	25.0
C[C@@H]1CN([C@@H](C)CO)C(=O)c2cccc(NC(=O)C3CCCCC3)c2O[C@@H]1CN(C)Cc1ccc(C(=O)Nc2ccccc2N)cc1	21.8	184.6*[16.7 µM]	u	-2.7	-51.5	-34.9[16.7 µM]
C[C@H](NC(=O)c1ccco1)C(=O)Nc1cccc([N+](=O)[O-])c1	100.5*	x	-5.6	-0.5	x	-4.1
Cc1ccc(S(=O)(=O)Nc2ccc3c(c2)C(=O)N([C@@H](C)CO)C[C@H](C)[C@H](CN(C)S(=O)(=O)c2ccc(F)cc2)OCCCC[C@@H](C)O3)cc1	-24.4	10.6[16.7 µM]	-14.5	7.0	x	-26.7[16.7 µM]
CCOC(=O)c1c(NC(=O)CSc2nnc(CNc3ccc(F)cc3)o2)sc(C)c1C	27.0	1.4	x	x	x	u
O=C(COC(=O)c1ccccc1)Nc1ncc([N+](=O)[O-])s1	2.7	-2.1	-21.5	-53.5	-3.5	-6.5
Cc1ccc(-c2cc(C(=O)N3CCOCC3)no2)cc1	9.3	4.1	54.1*	0.2	-9.2	19.0
O=C1CN(S(=O)(=O)Cc2ccccc2)C[C@@H]2[C@H](c3ccc(C#Cc4ccc(F)cc4)cc3)[C@H](CO)N12	80.2*	x	-14.7	-23.8	x	x
O=S1(=O)CCO[C@H]2Cc3ccccc3[C@H]2N1Cc1cccc(C(F)(F)F)c1	18.1	4.9	-2.8	-10.5	12.8	66.3*
C[C@@H]1CCCCO[C@@H](CN(C)C(=O)Nc2cccc3ccccc23)[C@H](C)CN([C@@H](C)CO)C(=O)c2cc(NC(=O)C3CCCCC3)ccc2O1	8.5	-12.6[16.7 µM]	-2.5	12.3	x	-12.1[16.7 µM]
Cc1ccc(S(=O)(=O)N2C[C@H]3[C@H]4C(=O)N(C5CCCCC5)C(=O)[C@H]4CC(=O)[C@H]3[C@@H]2c2ccccc2F)cc1	20.3	2.9	-7.2	-6.9	2.2	64.5*
Cc1ccccc1NC(=O)Nc1ccc2c(c1)C(=O)N(C)[C@H]1CC[C@H](CC(=O)NCC3CC3)O[C@H]1CO2	2.4	227.8*[16.7 µM]	4.2	-7.2	24.5	x
NS(=O)(=O)c1ccc(CCNc2nc3c(-c4cccc(F)c4)nnn3c3ccccc23)cc1	24.4	8.8	x	59.1*	-113.8	-217.4
COc1ccc(-c2cc(C(=O)OCC(=O)NC3CC3)c3ccccc3n2)cc1	-35.6	-2.2	-31.2	43.8	-1.7	x
Cc1ccc(C(=O)N/C(=C/c2ccc(Cl)cc2)C(=O)N2CCOCC2)cc1	17.7	x	0.5	50.5*	-14.9	0.5
CN1C(=O)c2cc(NC(=O)c3ccc(F)c(F)c3)ccc2OC[C@@H]2O[C@@H](CC(=O)N[C@@H]3CCN(Cc4ccccc4)C3)CC[C@@H]21	21.3	x	-2.4	-22.2	9.1	-21.2[16.7 µM]
C/C=C/c1ccc(C2[C@@H]3CN(C(=O)Nc4ccc(F)cc4)C[C@H]2N3)cc1 (some centres not stated)	-2.3	x	-0.6	-14.9	x	x
O=C(C=P(c1ccccc1)(c1ccccc1)c1ccccc1)c1ccccc1-c1ccccc1C(=O)C=P(c1ccccc1)(c1ccccc1)c1ccccc1	114.3*	x	49.9	-13.0	x	6.2
SMILES	PAX8 reporter	miR122 inh	EWS-Fli block	GSIS activator	C2C12 statin	HIV Env fusion
CN1CCN(C(=O)C[C@@H]2CC[C@H]3[C@H](COc4ccc(NC(=O)C5CCCC5)cc4C(=O)N3C)O2)CC1	-25.8	x	-5.0	21.9	x	x
C[C@@H]1CN([C@@H](C)CO)C(=O)c2cc(-c3ccc(C#N)cc3)cnc2O[C@H]1CN(C)Cc1ccccn1	x	-4.6[16.7 µM]	-4.3	3.2	-9.8	3.6[16.7 µM]
CN1C(=O)c2cc(NC(=O)NC3CCCC3)ccc2OC[C@@H]2O[C@@H](CC(=O)NCC3CC3)CC[C@H]21	-12.4	-8.3[16.7 µM]	-7.6	-3.4	11.1	6.5[16.7 µM]
COc1ccc(/C=N/NC(=O)c2cccc(C(=O)N/N=C/c3ccc(OC)c(OC)c3)n2)cc1OC	0.4	-3.2	5.2	2.2	8.7	6.1
CN1c2ccc(-c3ccccc3)cc2[C@H]2[C@H](CCN2C(=O)NC2CCCCC2)[C@@H]1CO	89.3*	x	3.9	-21.3	x	33.2[16.7 µM]
O=S(=O)(NCC1CCCO1)c1cnc(Cl)c(Br)c1 (configuration not stated)	109.7*	-3.5	12.1	0.2	x	x
O=C(C[C@@H]1CC[C@@H](NC(=O)Cc2ccccn2)[C@H](CO)O1)NCCc1ccncc1	-14.6	-8.4[16.7 µM]	3.2	-6.2	9.9	-12.4[16.7 µM]
CCC(=O)Nc1ccc2c(c1)C(=O)N(C)C[C@@H](OC)[C@@H](C)CN(C(=O)C1CCC1)[C@@H](C)CO2	x	0.3[16.7 µM]	-5.1	9.3	4.9	x
Cc1cccc(C(O)c2ncc(-c3ccccc3F)[nH]2)c1C (configuration not stated)	-2.1	95.9*	-7.1	-1.9	0.1	1.5

From PubChem
